SW480 rerep – A quantitative high throughput screen for small molecules that induce DNA re-replication in SW480 colon adenocarcinoma cells. SW480 DNA re-replication, Hoechst DNA content imaging, 48 h. Potency, µM (series often up to 46.1 µM), inactives show at the top dose re-replication activation, actives largely listed as activators. hit rate 1.8% among 340,000. AID 624297, 2012; also: potency is read from the fitted curve at half-maximal effect; % of control where 0% means no effect; nearly all actives have a fitted effect of over 55% in size
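Readout is total intensity of Hoechst-stained nuclei, excited at 405 nm and collected at 500-530 nm. Compound treatment lasted 48 hr at 37 C in 5% CO2 before staining.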
IL-1B inflam inh – qHTS for Inhibitors of Inflammasome Signaling: IL-1-beta AlphaLISA Primary Screen | THP-1 LPS/ATP IL-1B secretion, AlphaLISA, 16 h; stronger effect = lower value | activity change, % at 57.5 µM | hit rate 4.7% among 360,000; in the data active = activity change below about -50%; inconclusive = mostly about -30% to -49%; also: % is scaled to controls: 0 for no effect and ±100 for the full control effect
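THP-1 cells pretreated 1 hr with compounds (up to 57.5 uM final), then stimulated with LPS (250 ng/mL final) plus ATP (1.25 mM final); secreted IL-1B measured by AlphaLISA after 16 hr, decreased signal indicating inhibition.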
VP16 counter – VP16 counterscreen qHTS for inhibitors of ROR gamma transcriptional activity. Drosophila S2 Gal4-VP16 UAS-luciferase, luminescence, 20 h. Potency, µM (top dose mostly 53.6 µM), without a hit: top-dose activity, negative = inhibition, actives largely listed as inhibitors. hit rate 3.5% among 310,000. AID 2546, 2010;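 also: Gal4-VP16 expression switched on by copper sulfate through the metallothionein promoter; potency is read from the fitted curve at half-maximal effect; % is scaled to controls: 0 for no effect and ±100 for the full control effect; nearly all actives have a fitted effect of over 50% in size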
RORg inh – qHTS for inhibitors of ROR gamma transcriptional activity; Nuclear receptor ROR-gamma (Mus musculus), P51450; Drosophila S2 Gal4-RORgamma UAS-luciferase reporter, 20 h; Potency, µM (titrated, usually from 53.6 µM), inactives show at the top dose activity change, negative = inhibition, most hits filed as inhibitors; hit rate 5.4% among 310,000; AID 2551, 2010; also: potency is read from the fitted curve at half-maximal effect; % is scaled to controls: 0 for no effect and ±100 for the full control effect; nearly all actives have a fitted effect of over 60% in size
Target sequence (P51450 whole entry, looked up, the tested form may be a part): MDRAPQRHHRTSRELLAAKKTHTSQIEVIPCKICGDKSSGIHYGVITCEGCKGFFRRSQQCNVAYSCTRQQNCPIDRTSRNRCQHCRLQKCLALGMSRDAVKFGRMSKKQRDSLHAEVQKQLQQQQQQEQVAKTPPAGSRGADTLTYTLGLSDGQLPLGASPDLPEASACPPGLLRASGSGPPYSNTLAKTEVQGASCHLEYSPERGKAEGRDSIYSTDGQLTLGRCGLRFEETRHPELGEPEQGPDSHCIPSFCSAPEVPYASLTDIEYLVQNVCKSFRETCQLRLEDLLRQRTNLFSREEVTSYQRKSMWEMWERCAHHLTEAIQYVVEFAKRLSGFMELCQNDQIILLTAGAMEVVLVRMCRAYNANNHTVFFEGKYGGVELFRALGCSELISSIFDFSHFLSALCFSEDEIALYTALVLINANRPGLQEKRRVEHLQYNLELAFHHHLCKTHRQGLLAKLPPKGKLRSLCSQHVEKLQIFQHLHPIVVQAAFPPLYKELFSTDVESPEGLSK
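Stably transfected Drosophila Schneider cells are the test system, with ROR gamma fused to Gal4 and luciferase under UAS control; luminescence is read after 20 hr of 700 uM copper sulfate induction at ambient temperature.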
MCF10A rereplic – A quantitative high throughput screen for small molecules that induce DNA re-replication in MCF 10a normal breast cells; hit rate 2.9% among 350,000; MCF 10A DNA re-replication, Hoechst nuclear intensity, 48 h; Potency, µM (series often up to 46.1 µM), for the others: at the top dose activity, positive = re-replication, usual class: activators; also: potency is read from the fitted curve at half-maximal effect; % of control where 0% means no effect; nearly all actives have a fitted effect of over 50% in size
An asterisk follows results filed as active; ? = inconclusive; / = not tested or not shown. In the library only some 11% were active in any assay of this set; here they are far more common. Unless noted, calls follow the shape of the dose curve; as a rule, active = well fitted curve in the direction sought with a large enough effect; inconclusive = small, poorly fitted or top-dose-only effect, or another doubt; inactive = no such curve, though single readings can be large; an effect the other way counts as inactive or inconclusive.

SMILES | SW480 rerep | IL-1B inflam inh | VP16 counter | RORg inh | MCF10A rereplic
CN1CCN(C(=O)C[C@@H]2C=C[C@H](NS(=O)(=O)c3cccc(F)c3)[C@@H](CO)O2)CC1 | / | 32.4 | / | / | /
Cc1cc2nc(-c3ccccn3)c(-c3ccccn3)nc2cc1C | / | / | -23.7% | ? | /
COc1ccc(NC(=O)c2ccccc2SC)cc1OC | -5.2% | 0.0 | 18.3% | 41.2% | -13.6%
O=C(c1ccc(S(=O)(=O)c2ccccc2Cl)c([N+](=O)[O-])c1)N1CCCCCC1 | ? | -73.0* | ? | 14.1% | ?
Cc1ccc(CNC(=O)/C=C/c2ccc(S(=O)(=O)N3CCOCC3)cc2)cc1 | 0.82µM* | -6.2 | -4.7% | ? | ?
Cc1ccc(C)c(N2CCN(C(=O)c3ccc(CS(=O)Cc4ccc(Cl)cc4)o3)CC2)c1 (configuration not stated) | 16.4µM* | -7.8 | 6.4% | 9.9% | ?
N#CC1=C(N)NC(SCc2ccccc2)=C(C#N)C12CCCCC2 | ? | ? | -29.4% | 25.1% | 8.2µM*
COCCNC(=S)N/N=C(\C)CCc1ccc2c(c1)OCO2 | ? | 24.1 | 10µM* | 4.47µM* | 5.9%
CCN(CC)CCCNc1ccc2ncn3c4ccc(O)cc4c(=O)c1c23 | 7.31µM* | -92.6* | / | / | ?
COCCNC(=O)C(c1ccco1)N(C(=O)Cn1nnc2ccccc21)c1ccccc1C (configuration not stated) | 5.6% | 5.0 | 3.8% | -6.8% | 2.0%
Cc1ccc(-c2csc(NC(=S)NC(=O)/C=C/c3ccco3)n2)cc1 | 29.5% | 2.1 | ? | ? | 1.64µM*
Cc1ccc(O)c(NC(=S)NC(=O)/C=C/c2ccco2)c1 | 16.4µM* | -6.8 | ? | 7.94µM* | 10.5%
COc1cccc(Nc2ccc(Nc3cccc(OC)c3)nn2)c1 | -1.9% | -99.0* | -25.5% | 11.2µM* | 7.9%
CCCn1c(C(C)NC(=O)c2ccccc2)n[nH]c1=S (configuration not stated) | -14.7% | 14.4 | -4.4% | 17.0% | 0.9%
CCN(CC(=O)Nc1cc(S(=O)(=O)N2CCCCC2)ccc1C)Cc1ccccc1 | -2.4% | -14.1 | / | / | 20.6µM*
CN(O)/C=C1\C(=O)Nc2ccccc21 | 10.8% | 18.1 | -0.8% | 9.7% | -14.2%
Oc1c(C=C2N=c3ccccc3=N2)sc(=S)n1-c1ccc2ccccc2c1 | -10.8% | 47.5 | ? | 10.4% | 6.1%
Cc1csc(=O)n1CCC(=O)OCC(=O)NCc1ccccc1 | / | -0.9 | / | / | /
CO[C@@H]1CN(C)C(=O)c2ccc(NC(=O)C3CCCC3)cc2OC[C@@H](C)N(Cc2ccc(F)cc2)C[C@H]1C | / | -0.2 | / | / | /
CCOC(=O)N1CCN(c2c(F)cc3[nH]c(=S)[nH]c3c2Br)CC1 | ? | 26.9 | -1.6% | ? | 8.2µM*
O=C(/C=C/c1ccccc1)NC(NC(=S)Nc1cccc(Cl)c1)C(Cl)(Cl)Cl (configuration not stated) | ? | ? | 17.8µM* | ? | 7.31µM*
CCCOc1cccc(OCC(=O)Nc2nc3ccccc3[nH]2)c1 | -11.2% | 10.0 | ? | 10µM* | 32.1%
COc1ccc(NC(=O)c2ccc(Br)o2)cc1 | -9.4% | -9.3 | -4.8% | -20.0% | -6.9%
CNc1nc(C)nc(-n2nc(C)cc2C)n1 | -4.9% | -1.3 | ? | 6.31µM* | 4.6%
c1csc(-c2ccc3ccccc3n2)c1 | -2.5% | 16.2 | 18.2% | -8.4% | -0.3%
COc1ccc2nc(Nc3nc(CSc4nc5ccccc5[nH]4)cc(=O)[nH]3)nc(C)c2c1 | ? | -95.1* | 5.01µM* | 5.62µM* | 3.66µM*
Cc1sc2ncnc(NCc3cccnc3)c2c1C | -28.1% | 37.9 | -10.3% | -3.6% | -20.3%
CN1CCN(c2nc(-c3ccccn3)nc3ccccc23)CC1 | ? | -6.6 | -16.8% | -29.9% | 22.9%
